Inconclusive results are not listed. Values without a mark were called inactive. Active and inactive are the calls of the source. Calls come from the whole dose curve; as a rule, active = well fitted inhibition curve with a large enough effect; inconclusive = small, poorly fitted or top-dose-only effect; inactive = flat fitted curve, though single readings scatter. Where a SMILES comes first, the peptide text is derived from it. [ ]: non-standard residue; d: D form. ξ: configuration not given here. ξPhe(βξ-Me) = CC(c1ccccc1)C(N)C(=O)O; GABA = NCCCC(=O)O
Test system: CRL-7250
Experiment: Cytotoxic Profiling of Annotated Libraries Using Quantitative High-Throughput Screening (AID 1296008); note: nearly all actives have a fitted effect of over 60% in size
Conditions: Five cell lines viability, CellTiter-Glo ATP luminescence, 48-72 h; max response: hits give low values
Summary of the method: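 Cells exposed to compounds for 48 or 72 hr at 37 degrees Celsius. Viability read as ATP-coupled luminescence with CellTiter-Glo after 10 min at room temperature.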
% is set by controls: 0 for no effect and ±100 for the full control effect.

SMILES | max response [%] | outcome
CC1(C)CC2C(C1)C1(C)CCC13OC3(CO)C2O (centres undefined) | -2.76 | –
CC[C@H]1OC(=O)[C@H](C)[C@@H](OC2C[C@@](C)(OC)[C@@H](O)[C@H](C)O2)[C@H](C)[C@@H](OC2O[C@H](C)C[C@H](NC)[C@H]2O)[C@](C)(O)C[C@@H](C)CN(C)[C@H](C)[C@@H](O)[C@]1(C)O (some centres undefined) | – | inactive
CC(=O)O[C@H]1[C@H](C)[C@@H](O)[C@H]2[C@@H]1C=C(C(=O)O)[C@H]1C[C@@H]3[C@H]([C@H]21)[C@H]1C(=O)O[C@@H]2CC[C@@]3(C)O[C@]1(O)[C@@H]2C | -0.589 | –
Cn1ccnc1CCOC(c1cc2nccc(C(=O)O)c2[nH]1)c1ccccc1Cl (centres undefined) | – | inactive
COc1cc([C@@H]2Oc3c(OC)cc(CCCO)cc3[C@@H]2CO[C@@H]2O[C@H](CO)[C@@H](O)[C@H](O)[C@H]2O)ccc1O | – | inactive
Cc1cc(O)cc(Oc2cc(C)c(C(=O)O)c(O)c2)c1 | -27.9 | –
CC(c1c[nH]c2ccccc12)C(O)C(=O)O (centres undefined) | -1.71 | –
CC(C)CC1NC(=O)C(C(C)c2ccccc2)NC(=O)C(C(C)C)NC(=O)C(C)NC(=O)CCCNC(=O)C(Cc2c[nH]c3ccccc23)NC(=O)C(C)NC1=O (stereo not drawn) (cyclo([GABA]AV[ξPhe(βξ-Me)]LAW); configuration not given here) | -5.31 | –
COc1cc(/C=C/C(=O)OC(C)(C)C(OC2OC(CO)C(O)C(O)C2O)C(=O)OCc2ccc(OC3OC(CO)C(O)C(O)C3O)cc2)ccc1O (centres undefined) | -9.61 | –

Reference: PubChem BioAssay (NCATS)
